High-throughput results from PubChem.
Rows were chosen to be rich in hits. Some 3.3% of all compounds tested hit in one or more screens of this group.
KCC2 mod: modulators of human KCC2 chloride dependent transport. Q9H2X9. KCC2 cells, thallium flux FluoZin-2 fluorescence. B-score of Tl+ flux slope (higher = more flux/activation; lower = inhibition) at 10 µM. actives 2.2% (n = 190,000). AID 1456;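 active means thallium flux slope and its plate-corrected score both differing from the plate sample mean at a set confidence after two filtering rounds, in either direction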;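 further: slope of fluorescence scaled to starting intensity during 10 to 20 s after thallium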
Calb FLC: C. albicans growth modulation with fluconazole; growth inhibition, % (no concentration beside the values); C. albicans CaCi-2 (fluconazole-resistant clinical isolate) + fluconazole, Alamar Blue growth, 48 h; actives 0.57% (n = 300,000); AID 1979;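 active means growth inhibition above about 58% in most replicates, limit read from the data, passing the limit was not always enough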;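 further: all wells also contain fluconazole at 8 µg/ml as a sub-toxic cotreatment; 0% = median of DMSO wells and 100% = median of geldanamycin control wells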
Cardio protect: protects H9c2 cardiomyocytes from peroxide injury. H2O2 injury protection, ATPLite, 2 h. protection from H2O2 cell death, % at 20 µM. actives 0.63% (n = 360,000);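 active means compounds giving at least 50% protection of heart cells from peroxide-induced death in the single-dose screen, raw or plate-pattern-corrected value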;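 further: 0% = DMSO wells with peroxide and 100% = DMSO wells without peroxide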
PHOSPHO1 inh: inhibitors of human PHOSPHO1 phosphatase | actives 1.1% (n = 290,000) | inhibition, % at 13.3 µM | AID 1565 | recombinant PHOSPHO1, absorbance phosphatase assay; in the data active means inhibition above about 60%
Target sequence (Q8TCT1 whole entry, looked up): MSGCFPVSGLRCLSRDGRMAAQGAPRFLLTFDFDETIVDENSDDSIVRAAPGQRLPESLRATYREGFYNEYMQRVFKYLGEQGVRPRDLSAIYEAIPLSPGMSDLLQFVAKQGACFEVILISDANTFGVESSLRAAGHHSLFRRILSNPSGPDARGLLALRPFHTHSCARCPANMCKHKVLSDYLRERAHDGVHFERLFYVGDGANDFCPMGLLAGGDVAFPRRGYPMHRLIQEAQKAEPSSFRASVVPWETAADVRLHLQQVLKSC
Efflux pump inh: blocks antifungal efflux pumps in multiplex yeast assay | S. cerevisiae Candida pump triplex, Nile Red efflux | inhibition, % at 10 µM | actives 0.44% (n = 330,000) | AID 485275;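 active means plate passing quality check with inhibition over a set limit, or well fluorescence over plate mean plus 4 SD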;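 further: Nile Red retained in pooled yeast measured as flow cytometry median fluorescence; 0% = buffer negative control and 100% = Enniatin B positive control; higher means more Nile Red kept so more efflux inhibition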
* = called active by the depositor; ? = inconclusive; · = no result shown.

SMILES | KCC2 mod | Calb FLC | Cardio protect | PHOSPHO1 inh | Efflux pump inh
CCOC(=O)CN1CC23C=CC(O2)C(C(=O)Nc2ccc(OC)cc2OC)C3C1=O (configuration not stated) | -0.067 | 3 | 5 | -28 | 0
O=C(N/N=C/c1cc([N+](=O)[O-])ccc1O)C(O)(c1ccccc1)c1ccccc1 | · | 98* | 61* | -36 | 1
O=C(Cn1[nH]c(=O)c2ccccc2c1=O)NC1CCCCCC1 | -0.38 | -22 | 78* | -11 | 0
CC1=NN(C(=O)c2ccc(Cn3nc(C)c([N+](=O)[O-])c3C)o2)C(O)(C(F)(F)F)C1 (configuration not stated) | 0.53 | -12 | 11 | 4 | 0
N#Cc1c(SCc2ccc(Cl)cc2)sc(C(=O)c2ccccc2)c1N | -0.76 | -2 | -4 | 89* | 0
CCN(CC)C(=O)CSc1nc2sc(C)c(C)c2c(=O)[nH]1 | -1 | 19 | 44 | 9 | 0
S=C(Nc1cccnc1)N1CCc2ccccc21 | · | 1 | 2 | -11 | 0
CCOC(=O)C1CCN(C(c2cc3ccc(C)c(C)c3[nH]c2=O)c2nnnn2C2CCCCC2)CC1 (configuration not stated) | -1.5 | 5 | 0 | 86* | 0
Cc1cc(C)c2cc3c(N)c(C(=O)N4CCc5ccccc5C4)sc3nc2c1 | · | 63 | 49* | 2 | 0
Cc1ncc(CO)c2c1Oc1nc(-c3ccccc3)nc(SCC(=O)N3CCCCC3)c1C2 | · | -9 | 74* | 44 | 0
COC(=O)c1cc(Cl)c(NC(=O)/C=C/c2ccc(OC)c(OC)c2)cc1OC | 1.2 | 9 | 68* | -10 | 0
CCOC1=C/C(=C/c2c(N)n3nc(-c4ccccc4)sc3nc2=O)C=CC1=O | -1.8 | 37 | 19 | 35 | ·
C[C@@H]1CCC[C@@]2(O[C@H](CCO)C[C@H](O)[C@H]2O)O1 | · | -2 | -11 | · | 0
O=C(CCc1ccccc1)Nc1cccc([N+](=O)[O-])c1 | -1.9 | -19 | -1 | 34 | 0
Cc1ccc(-c2cc(-c3n[nH]c(=S)o3)c3ccccc3n2)cc1 | 17* | -3 | -14 | 19 | 0
CCOC(=O)c1cc([N+](=O)[O-])c([N+](=O)[O-])cc1NC(C)=O | -2.7 | 106* | -11 | -5 | 0
COc1ccc2nc(C)cc(SCC(=O)N/N=C/c3ccc(O)cc3O)c2c1 | -0.1 | -40 | 52* | -10 | -1
Cc1cc(Cl)ccc1N=c1ssnc1Cl | 0.2 | ? | -32 | 96* | 0
C/C(=N\NC(=O)c1cccs1)c1c(O)cc(C)oc1=O | · | -6 | 0 | 0 | 1
CC1=CC(C)(C)n2c(O)c(N=NC(N)=S)c3cccc1c32 | 5.9* | 15 | -5 | 3 | 0
O=C(CCC(=O)N/N=C/c1cc(Cl)cc(Cl)c1O)NCc1ccccc1 | · | -17 | 52* | 25 | 0
COc1ccccc1CNc1nc(Oc2cccc(F)c2)c2sccc2n1 | · | · | -6 | · | ·
CCc1ccc(N2CC(C(=O)N/N=C/c3cc([N+](=O)[O-])ccc3O)CC2=O)cc1 (configuration not stated) | -2 | 106* | 25 | 23 | 0
Cn1c(N/N=C/c2c[nH]c3ccccc23)nc2ccccc21 | · | 84* | -6 | 38 | 0
CNS(=O)(=O)c1cn(CC(=O)NCc2ccc(F)cc2)cc1S(=O)(=O)NC | · | -2 | 0 | 38 | 0
SMILES | KCC2 mod | Calb FLC | Cardio protect | PHOSPHO1 inh | Efflux pump inh
CN1/C(=C/C(=O)c2cccs2)Sc2ccccc21 | · | 84* | -15 | 14 | 0
COc1ccc(S(=O)(=O)Nc2cc(Sc3ncn[nH]3)c(O)c3ccccc23)cc1 | -1.6 | · | · | 98* | ·
Cc1nnc(SCC(=O)NCC2CCCO2)n1Cc1ccccc1 (configuration not stated) | · | · | -4 | · | 0
COc1cccc(-n2ccnc2SCC(=O)Nc2ccccc2)c1 | -0.0099 | 1 | -2 | 60 | 0
CCCc1ccc(/C=C2\C(=O)c3ccccc3C(O)=C2C(=O)OCC)cc1 | · | 59 | · | -13 | 1.9*
COc1cc(/C=C2\C(=N)N3N=C(S(C)(=O)=O)SC3=NC2=O)ccc1OS(=O)(=O)c1ccc(C)cc1 | · | -15 | -4 | 43 | 0
CN(C)S(=O)(=O)c1ccc(C(=O)Nc2nnc(-c3cccs3)o2)cc1 | -0.31 | 10 | 17 | -16 | 0
CCOC(=O)CSc1ccc(C(=O)N2CCN(C)CC2)cc1[N+](=O)[O-] | -0.093 | 102* | 2 | -19 | 0
COCc1cc(N2CCOCC2)nc(-c2ccccc2)n1 | 0.96 | -24 | 0 | 40 | 0
